Many of the other results were omitted from the sample, so hits are more common in it than they were.
Dicer processing – human Dicer pre-microRNA cleavage inhibition | hit rate 6% among 47,000 | z-score at 25 µM | Q9UPY3 | AID 1347074 | cat-ELCCA pre-miR-21 Dicer processing, chemiluminescence; hits give high values; in the data active = z-score above about 3, passing the limit was not always enough;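 also: higher signal means more uncleaved substrate so more Dicer inhibition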
Target sequence (Q9UPY3 whole entry, looked up): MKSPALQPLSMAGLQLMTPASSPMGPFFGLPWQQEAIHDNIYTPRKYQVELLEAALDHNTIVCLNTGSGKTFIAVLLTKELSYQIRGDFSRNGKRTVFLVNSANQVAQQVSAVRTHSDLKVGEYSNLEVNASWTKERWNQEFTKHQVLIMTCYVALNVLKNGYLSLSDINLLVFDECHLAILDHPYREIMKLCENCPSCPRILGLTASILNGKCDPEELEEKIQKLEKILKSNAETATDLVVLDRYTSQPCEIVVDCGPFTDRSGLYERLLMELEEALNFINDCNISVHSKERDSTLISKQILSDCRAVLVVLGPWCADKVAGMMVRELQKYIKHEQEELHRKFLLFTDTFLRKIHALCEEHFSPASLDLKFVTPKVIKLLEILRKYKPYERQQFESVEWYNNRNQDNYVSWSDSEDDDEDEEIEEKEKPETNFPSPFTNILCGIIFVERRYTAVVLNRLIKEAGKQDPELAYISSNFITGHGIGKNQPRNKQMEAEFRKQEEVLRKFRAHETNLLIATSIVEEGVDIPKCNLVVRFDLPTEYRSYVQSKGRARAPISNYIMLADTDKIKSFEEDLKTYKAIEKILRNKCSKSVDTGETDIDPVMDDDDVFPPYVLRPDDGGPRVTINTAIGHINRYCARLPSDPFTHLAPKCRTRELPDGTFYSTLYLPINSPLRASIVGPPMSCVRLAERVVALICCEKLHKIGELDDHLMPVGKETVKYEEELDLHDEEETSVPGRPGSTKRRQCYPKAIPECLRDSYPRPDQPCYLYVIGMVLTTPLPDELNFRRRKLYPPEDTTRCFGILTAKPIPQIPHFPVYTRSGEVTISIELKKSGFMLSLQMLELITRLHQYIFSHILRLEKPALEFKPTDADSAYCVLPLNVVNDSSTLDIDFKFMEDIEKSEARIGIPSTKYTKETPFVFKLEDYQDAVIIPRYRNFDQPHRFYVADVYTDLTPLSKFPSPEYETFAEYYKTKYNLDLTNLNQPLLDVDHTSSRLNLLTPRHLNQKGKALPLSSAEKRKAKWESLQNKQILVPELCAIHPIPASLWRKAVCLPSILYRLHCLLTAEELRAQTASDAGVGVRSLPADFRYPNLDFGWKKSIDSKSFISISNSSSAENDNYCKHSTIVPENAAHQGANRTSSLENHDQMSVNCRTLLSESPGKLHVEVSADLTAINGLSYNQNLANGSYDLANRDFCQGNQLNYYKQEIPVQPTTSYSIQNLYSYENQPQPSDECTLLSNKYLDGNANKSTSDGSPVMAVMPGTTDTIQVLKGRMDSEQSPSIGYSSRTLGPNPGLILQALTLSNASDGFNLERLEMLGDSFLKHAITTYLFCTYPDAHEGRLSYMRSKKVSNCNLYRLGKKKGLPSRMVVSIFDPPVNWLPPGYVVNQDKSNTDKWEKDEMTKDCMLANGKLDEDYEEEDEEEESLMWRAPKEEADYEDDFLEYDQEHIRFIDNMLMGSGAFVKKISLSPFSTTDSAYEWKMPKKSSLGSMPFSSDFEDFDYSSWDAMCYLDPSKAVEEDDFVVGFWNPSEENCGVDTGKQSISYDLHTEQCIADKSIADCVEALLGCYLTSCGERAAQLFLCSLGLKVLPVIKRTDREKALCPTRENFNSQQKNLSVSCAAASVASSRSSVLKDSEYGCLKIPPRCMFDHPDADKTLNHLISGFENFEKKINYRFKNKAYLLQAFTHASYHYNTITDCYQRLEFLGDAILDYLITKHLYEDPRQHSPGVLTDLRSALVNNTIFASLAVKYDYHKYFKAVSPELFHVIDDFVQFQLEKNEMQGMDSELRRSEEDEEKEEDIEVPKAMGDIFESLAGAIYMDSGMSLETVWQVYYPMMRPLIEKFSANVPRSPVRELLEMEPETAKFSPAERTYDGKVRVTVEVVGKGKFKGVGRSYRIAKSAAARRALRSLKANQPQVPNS
Numbers stand for hits; n = inactive.

SMILES | Dicer processing
O=[N+]([O-])C1=Cc2cc(Cl)ccc2OC1c1c(Cl)cccc1Cl (centres undefined) | n
N#CCCN(Cc1ccccc1)S(=O)(=O)c1ccccc1 | n
CC1(C)CC(=O)C(C=Nc2cc(C(F)(F)F)cc(C(F)(F)F)c2)=C(O)C1 | n
CCN(C(=O)c1cnccc1C(F)(F)F)c1cccc(C)c1C | n
COc1ccc(CN2CCN(Cc3ccc4c(c3)OCO4)CC2)cc1 | n
O=C1ON(c2ccccc2)C(c2ccc3c(c2)OCO3)N1c1ccccc1 (centres undefined) | 3.2
COc1ccc(CCN2C(=O)C(C)SC2c2cccnc2)cc1 (centres undefined) | 4.16
Cc1oc2ccc(NS(=O)(=O)c3ccccc3)cc2c1C(=O)O | 3.4
Cc1oc2cc(O)ccc2c(=O)c1Oc1ccccc1Br | 3.54
CCOC(=O)CSc1nnc(-c2ccc(C)cc2)o1 | n
COCCOC(=O)c1c(C)oc2cc(Br)c(OCc3ccc(F)cc3)cc12 | n
Cc1ccc(C)c(NS(=O)(=O)c2cccc3cccnc23)c1 | n
CCOC(=O)c1c(NC(=S)N2CCN(C)CC2)sc(C)c1C | n
Cn1c(CN2CCN(c3ccc(Cl)cc3)CC2)nc2ccccc21 | 6.1
O=c1cc(-c2ccccc2)nc2nc(C(F)(F)F)[nH]n12 | n
CCOC(=O)c1cnn(-c2ccccc2)c1NC(=O)CN1CCN(c2ccccc2)CC1 | n
CC(=O)NNc1ccc(C(F)(F)F)cn1 | n
O=C(Nc1ccc2ccccc2n1)C1CCCCC1 | 5.1
O=C(c1nn2c(C(F)(F)F)cc(-c3ccc(F)cc3)nc2c1Cl)N1CCOCC1 | 4.19
O=S(=O)(Nc1cc(C(F)(F)F)cc(C(F)(F)F)c1)c1ccc(Cl)s1 | n
CCCCCCCNc1c2c3c(cccc3n(C)c1=O)C(=O)c1ccccc1-2 | n
C=CCNCC(=O)Nc1sc2c(c1C(=O)OCC)CCCC2 | n
C=CCSc1n[nH]c(=O)n1-c1ccc2c(c1)OCCO2 | n
CCOC(=O)c1noc(C)c1C(=O)CSc1nc(C)c(C)c(C)c1C#N | n
CC(C)OC(=O)c1nnn(-c2nonc2N)c1CN1CCCCC1 | n
SMILES | Dicer processing
CN(n1cnc2ccsc2c1=O)S(=O)(=O)c1cc(C(F)(F)F)cc(C(F)(F)F)c1 | n
Cc1ccc(S(=O)(=O)Nc2cc(Cl)c3oc4c(c3c2)C(=O)CCC4)c(C)c1 | 3.13
Clc1cccc(Sc2ccc(-c3ccccn3)s2)c1 | n
CCc1c(C)nc(SCc2ccccc2C)c(C#N)c1C | n
Cc1csc2c(=O)n(CCO)c(=O)[nH]c12 | 4.6
COC(=O)C1=C(C)N=C2SCCC(=O)N2C1c1ccc(OC)c(OC)c1 (centres undefined) | n
Cc1nc(C)nc(N(CCS(=O)(=O)c2ccccc2)CCS(=O)(=O)c2ccccc2)n1 | n
Cc1ccc(C(=O)CSc2ccc(C(F)(F)F)cn2)cc1 | n
CCOC(=O)c1c(CSCc2ccc(Cl)cc2)oc2c(F)c(F)c(F)c(F)c12 | n
O=C(Nc1nc(-c2ccc(F)c(F)c2)cs1)Nc1ccc(Cl)cc1Cl | n
CC1CCN(c2ccc([N+](=O)[O-])c(Oc3nc4c(Cl)cc(Cl)cc4s3)c2)CC1 | n
O=C1C(=O)N(Cc2ccc(CN3C(=O)C(=O)c4ccccc43)cc2)c2ccccc21 | 3
COc1cccc(C2=NN3C(C2)c2cc(Br)ccc2OC3c2cccnc2)c1 (centres undefined) | 7.25
COc1ccc2[nH]c(C(=O)N3CCCN(C(=O)c4cccs4)CC3)cc2c1 | n
C=C1SC(Nc2ccccc2OC)=NC12CCCCC2 | n
O=C(Nc1ccc(N2CCN(c3ccc(C(F)(F)F)cn3)CC2)nc1)c1ccc(Cl)cc1 | n
N[C@@H](Cc1c[nH]c2ccccc12)C(=O)O | n
FC(F)(F)Oc1ccc(NCn2nnc3ccccc32)cc1 | 3.6
Cc1cc(C)n2c(SCC(C)C)nnc2n1 | n
CC(C)(C)NC(=S)N/N=C/c1ccc(O)cc1 | n
Cn1c(=O)c2c(nc(NCCO)n2CCCc2ccccc2)n(C)c1=O | n
Cc1ccc(-n2cccc2C(=O)C(F)(F)F)c([N+](=O)[O-])c1 | n
CSc1ccccc1NC(=O)CCSc1nc(-c2ccco2)cc(C(F)(F)F)n1 | n
CNC(=O)c1ccccc1Sc1ccc(Cl)cc1C(=O)O | n
Cc1ccc(C2C3=C(Nc4ncnn42)c2ccccc2CCC3)cc1 (centres undefined) | n
SMILES | Dicer processing
COc1cc(CNCCSc2nnnn2C)ccc1OCc1ccccc1F | n
Cc1ccc(OC2CCS(=O)(=O)C2)cc1 (centres undefined) | n
CCOC(=O)CC(=O)c1c[nH]c2ccccc12 | n
CCOc1ccc(NC2=NC(c3cc(OC)ccc3OC)n3c(nc(C)cc3=O)N2)cc1 (centres undefined) | n
O=C(c1ccncc1)N(c1ccc2oc(=O)sc2c1)S(=O)(=O)c1ccc(Cl)cc1 | n
O=C(Nc1ccc(Br)cn1)c1cc2n(n1)C(C(F)(F)F)CC(c1ccccc1)N2 (centres undefined) | n
O=C(Nc1cccc(Cl)c1)C1Sc2nnc(-c3ccccc3)n2NC1c1ccccc1 (centres undefined) | n
Cc1nc(N2CCCCC2)c2oc3ccccc3c2n1 | n
Nc1nc(NS(=O)(=O)c2cc(C(F)(F)F)cc(C(F)(F)F)c2)cc(-c2ccc(F)cc2)n1 | n
Cc1cc(Oc2nc3c(c(=O)n(C)c(=O)n3C)n2C)cc(C)c1Cl | 3.76
CCn1c2ccccc2c2cc(CN3CCC(N4CCN(CCO)CC4)CC3)ccc21 | n
CCOc1ccc2c(c1)C(C)=CC(C)(C)N2C(=O)Nc1ccc(Cl)cc1 | n
CCOCCOC(=O)COc1ccc2c(=O)c(Oc3cc(C)ccc3C)coc2c1 | 3.4
Cc1cc(C)c2[nH]c(C3C(=O)c4ccccc4C3=O)cc(=O)c2c1 | n
O=C(NNc1c(Cl)cccc1Cl)c1sccc1Cl | n
CCNC(=S)N/N=C/c1cc(OC)c(OC)c(OC)c1 | n
Cc1ccc(CN2C(=O)c3oc4ccc(F)cc4c(=O)c3C2c2ccc(O)cc2)cc1 (centres undefined) | n
CCCc1nnc(N2C(=O)c3oc4ccc(F)cc4c(=O)c3C2c2ccc(O)c(OCC)c2)s1 (centres undefined) | n
O=C(Nc1nc2ccccc2c(=O)s1)c1ccco1 | n
CCOc1ccc(NC2CC(=O)N(c3ccc(OC)cc3OC)C2=O)cc1 (centres undefined) | n
COC(=O)c1c(C)oc2ccc(O)cc12 | n
CC(C)CC(=O)Nc1nc2c(s1)C(=O)CC(C)(C)C2 | n
CC1CCN(C(=O)c2cc3n(n2)C(C(F)(F)F)CC(c2ccc(Br)cc2)N3)CC1 (centres undefined) | 5.41
Cc1cccc(NC(=S)Nc2c(C)cccc2C)n1 | n
COc1ccc(OC)c(CN2CCN(Cc3ccncc3)CC2)c1 | n
SMILES | Dicer processing
Cc1cc(C)c(C(=O)Nc2ccccc2)c(CC(C)(C)C(=O)O)c1 | 4.7
COc1cccc(OCC(O)CNC(C)(C)CC(C)(C)C)c1 (centres undefined) | n
Cc1nn2c3c(cnc2c1-c1ccccc1)C(=O)CC(/C=C/c1ccccc1)C3 (centres undefined) | n
Cc1cc(NC(=O)N(CCC#N)Cc2ccccc2)c(C(F)(F)F)o1 | n
Cc1cccc(NC(=O)c2ccc(Cl)cc2)n1 | 3.1
CCCCOC(=O)C1=C(C)NC2=C(C(=O)CC(C)(C)C2)C1c1cccc(O)c1 (centres undefined) | n
COc1ccc(/C=N/Nc2nc(-c3ccccc3)cs2)cc1 | n
COC(=O)C1C(=O)NC(SCc2cccc3ccccc23)=C(C#N)C1c1ccccc1C (centres undefined) | n
Cc1cc(C(C)(C)C)cc(C)c1NC(=O)/C=C/C(=O)O | n
Cc1ccc(C)c(C(=O)CC2(O)C(=O)Nc3ccccc32)c1 (centres undefined) | n
CCOC(=O)C(NCCc1ccccc1)(NC(C)=O)C(F)(F)F (centres undefined) | n
O=S(=O)(c1ccccc1)c1nc(-c2ccc(Cl)cc2)oc1N1CCOCC1 | n

Bioassay records from PubChem BioAssay.
